In PubChem BioAssay (EPA / NIEHS) one finds outcome and AC50 data, which are given here for 16 compounds.

For assay [1], the target named is sheep Cyclooxygenase-2 (Cox2), PTGS2 (gene 443460) (UniProt P79208). In words: NVS_ENZ_oCOX2: NovaScreen (NVS) Enzymatic Assay for sheep Cyclooxygenase-2 (Cox2) (AID 2283231). The essentials: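 Ovine placental enzyme, cell-free; chemical added, 0.66 h, absorbance (colorimetric). Screen 25 uM in duplicate; ≥threshold hits titrated, top 50 uM. Inhibition = signal loss vs DMSO.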

Assay [2] deals with sheep Cyclooxygenase-1 (Cox1), PTGS1 (gene 443551) (UniProt P05979). In words: NVS_ENZ_oCOX1: NovaScreen (NVS) Enzymatic Assay for sheep Cyclooxygenase-1 (Cox1) (AID 2283239).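 Further: actives reduce cyclooxygenase activity so potencies are for inhibitors.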 The essentials:
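COX1 from ovine seminal vesicles, activity read colorimetrically about 0.66 h after dosing. Primary screen in duplicate at 25 uM; actives retested in concentration series; loss of signal fitted versus DMSO.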

The subject of assay [3] is guinea pig Leukotriene B4 Receptor (LTB4), gene 100379538. In words: NVS_GPCR_gLTB4: NovaScreen (NVS) G Protein-Coupled Receptor Assay for guinea pig Leukotriene B4 Receptor (LTB4) (AID 2283247). The essentials:
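Membranes from guinea pig spleen incubated 2 h with radioligand and compound; bound counts measured by filtration and scintillation. Screened first at 25 uM in duplicate, then actives titrated to a 50 uM top concentration relative to DMSO.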

The target of assay [4] is human Vascular Endothelial Growth Factor Receptor 2 (VEGFR2), KDR (gene 3791) (UniProt P35968). In words: NVS_ENZ_hVEGFR2: NovaScreen (NVS) Enzymatic Assay for human Vascular Endothelial Growth Factor Receptor 2 (VEGFR2) (AID 2283230). The essentials: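 Cell-free recombinant VEGFR2 kinase, fluorescent substrate with electrophoretic mobility-shift separation; read 1 h after dosing. Screened at 25 uM in duplicate, hits to concentration-response up to 50 uM; loss-of-signal versus DMSO.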
Chain of human Vascular Endothelial Growth Factor Receptor 2 (VEGFR2), KDR (gene 3791) (P35968 whole entry, looked up): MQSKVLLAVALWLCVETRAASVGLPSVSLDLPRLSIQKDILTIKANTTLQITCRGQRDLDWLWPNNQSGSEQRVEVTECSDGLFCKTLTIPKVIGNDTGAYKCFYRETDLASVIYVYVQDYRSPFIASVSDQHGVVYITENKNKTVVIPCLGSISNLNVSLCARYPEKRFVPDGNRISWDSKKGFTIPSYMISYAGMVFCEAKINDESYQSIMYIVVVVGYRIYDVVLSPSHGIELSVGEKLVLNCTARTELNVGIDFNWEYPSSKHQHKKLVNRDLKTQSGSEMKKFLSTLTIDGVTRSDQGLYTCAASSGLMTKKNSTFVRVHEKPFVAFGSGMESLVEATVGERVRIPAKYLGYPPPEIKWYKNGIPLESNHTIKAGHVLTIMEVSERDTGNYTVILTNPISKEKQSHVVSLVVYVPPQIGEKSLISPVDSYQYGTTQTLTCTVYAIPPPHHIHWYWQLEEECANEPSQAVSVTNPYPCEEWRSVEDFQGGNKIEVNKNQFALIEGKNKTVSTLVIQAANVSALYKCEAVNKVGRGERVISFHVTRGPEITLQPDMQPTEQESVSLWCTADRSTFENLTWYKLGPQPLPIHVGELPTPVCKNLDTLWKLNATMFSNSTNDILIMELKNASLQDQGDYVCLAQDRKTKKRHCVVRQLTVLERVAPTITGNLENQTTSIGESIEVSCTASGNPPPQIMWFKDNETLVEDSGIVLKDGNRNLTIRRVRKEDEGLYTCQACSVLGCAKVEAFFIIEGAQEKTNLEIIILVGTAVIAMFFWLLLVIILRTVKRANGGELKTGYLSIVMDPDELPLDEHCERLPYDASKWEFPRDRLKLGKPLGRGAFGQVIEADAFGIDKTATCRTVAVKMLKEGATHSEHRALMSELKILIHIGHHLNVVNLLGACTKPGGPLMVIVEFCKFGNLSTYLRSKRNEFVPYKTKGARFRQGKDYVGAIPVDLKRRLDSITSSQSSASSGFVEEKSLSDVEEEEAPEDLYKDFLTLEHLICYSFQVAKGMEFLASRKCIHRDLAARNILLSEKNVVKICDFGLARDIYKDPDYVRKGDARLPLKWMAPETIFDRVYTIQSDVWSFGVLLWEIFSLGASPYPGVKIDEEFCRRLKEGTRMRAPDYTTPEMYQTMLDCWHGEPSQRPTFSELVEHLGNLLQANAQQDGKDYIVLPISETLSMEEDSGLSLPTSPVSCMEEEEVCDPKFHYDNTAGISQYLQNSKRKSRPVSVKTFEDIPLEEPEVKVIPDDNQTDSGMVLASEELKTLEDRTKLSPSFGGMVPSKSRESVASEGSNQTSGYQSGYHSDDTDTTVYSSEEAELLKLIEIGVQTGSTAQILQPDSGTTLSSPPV

The nature of assay [5]: NVS_GPCR_bNPY_NonSelective: NovaScreen (NVS) G Protein-Coupled Receptor Assay for bovine Neuropeptide Y (NPY) Receptor, Non-selective Binding (AID 2283245). The essentials:
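Displacement of radioligand from bovine hippocampal membrane receptors, read by filtration and scintillation counting after 1 hour. Concentration-response to a top of 50 uM followed a 25 uM duplicate primary screen. Loss of signal versus DMSO.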

The target of assay [6] is guinea pig Opioid, Kappa 1 Receptor (OpiateK), OPRK1 (gene 100135587) (UniProt P41144). In words: NVS_GPCR_gOpiateK: NovaScreen (NVS) G Protein-Coupled Receptor Assay for guinea pig Opioid, Kappa 1 Receptor (OpiateK) (AID 2283252).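 Further: radioligand displacement from kappa opioid receptor in guinea pig cerebellar membranes; active means reduced radioligand binding relative to DMSO.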 The essentials: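 Radioligand competition binding using guinea pig cerebellum membrane fraction; 2 h exposure; filter radiodetection. Single concentration 25 uM (duplicate), follow-up concentration-response for actives.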
Chain of guinea pig Opioid, Kappa 1 Receptor (OpiateK), OPRK1 (gene 100135587) (P41144 whole entry, looked up): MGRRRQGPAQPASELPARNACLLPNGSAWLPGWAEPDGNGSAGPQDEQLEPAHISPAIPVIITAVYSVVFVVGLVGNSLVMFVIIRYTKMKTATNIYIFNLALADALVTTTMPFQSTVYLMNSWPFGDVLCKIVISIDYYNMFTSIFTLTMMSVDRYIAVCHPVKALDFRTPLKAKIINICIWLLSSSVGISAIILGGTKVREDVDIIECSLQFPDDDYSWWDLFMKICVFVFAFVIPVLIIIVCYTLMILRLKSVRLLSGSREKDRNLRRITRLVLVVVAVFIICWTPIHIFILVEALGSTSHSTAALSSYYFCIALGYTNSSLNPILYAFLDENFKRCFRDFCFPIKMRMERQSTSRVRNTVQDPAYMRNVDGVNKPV

The target of assay [7] is human Adrenergic, Alpha 2A Receptor (Adra2A), ADRA2A (gene 150) (UniProt P08913). In words: NVS_GPCR_hAdra2A: NovaScreen (NVS) G Protein-Coupled Receptor Assay for human Adrenergic, Alpha 2A Receptor (Adra2A) (AID 2283257). The essentials: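 Displacement of a specific radioligand from HT29 membrane protein was counted by filter scintillation after 1 h. Compounds were screened in duplicate at 25 uM, and actives were retested in concentration series. Fitting was positive-direction against DMSO.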

The target of assay [8] is Adenosine receptor A1 (Bos taurus) (UniProt P28190). In words: NVS_GPCR_bAdoR_NonSelective: NovaScreen (NVS) G Protein-Coupled Receptor Assay for bovine Adenosine Receptor (AdoR), Non-selective Binding (AID 2283244). The essentials:
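Cell-free binding with membranes from bovine striatum: radioligand displaced by test chemical, read after 1 h by filtration and scintillation. Single-point 25 uM duplicate primary, 50 uM top concentration in follow-up curves, DMSO baseline.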

The target of assay [9] is human Adenosine A1 Receptor (AdoRA1), ADORA1 (gene 134) (UniProt P30542). In words: NVS_GPCR_hAdoRA1: NovaScreen (NVS) G Protein-Coupled Receptor Assay for human Adenosine A1 Receptor (AdoRA1) (AID 2283254). The method in brief: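 Hum. cortical membranes + radioligand, cmpd 1 h; filtration, scintillation count. Readout = decrease vs DMSO. Primary 25 uM dup; hits → conc. series.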
Chain of human Adenosine A1 Receptor (AdoRA1), ADORA1 (gene 134) (P30542 whole entry, looked up): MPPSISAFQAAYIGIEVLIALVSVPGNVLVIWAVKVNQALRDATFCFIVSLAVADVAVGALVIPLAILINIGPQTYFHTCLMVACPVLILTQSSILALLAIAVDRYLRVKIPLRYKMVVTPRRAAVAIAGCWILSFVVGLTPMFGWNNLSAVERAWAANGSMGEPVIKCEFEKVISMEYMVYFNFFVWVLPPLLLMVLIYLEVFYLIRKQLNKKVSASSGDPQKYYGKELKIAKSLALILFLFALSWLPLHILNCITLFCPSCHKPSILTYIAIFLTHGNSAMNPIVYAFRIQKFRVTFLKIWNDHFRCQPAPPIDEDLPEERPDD

Assay [10] deals with human Adenosine A2a Receptor (AdoRA2a), ADORA2A (gene 135) (UniProt P29274). In words: NVS_GPCR_hAdoRA2a: NovaScreen (NVS) G Protein-Coupled Receptor Assay for human Adenosine A2a Receptor (AdoRA2a) (AID 2283256). The essentials: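 HEK293-derived receptor preparation, radioligand displacement, 1.5 h, filtration + scintillation read. Loss of bound signal scored vs DMSO. Single-point 25 uM in duplicate first, then concentration-response for actives.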
Chain of human Adenosine A2a Receptor (AdoRA2a), ADORA2A (gene 135) (P29274 whole entry, looked up): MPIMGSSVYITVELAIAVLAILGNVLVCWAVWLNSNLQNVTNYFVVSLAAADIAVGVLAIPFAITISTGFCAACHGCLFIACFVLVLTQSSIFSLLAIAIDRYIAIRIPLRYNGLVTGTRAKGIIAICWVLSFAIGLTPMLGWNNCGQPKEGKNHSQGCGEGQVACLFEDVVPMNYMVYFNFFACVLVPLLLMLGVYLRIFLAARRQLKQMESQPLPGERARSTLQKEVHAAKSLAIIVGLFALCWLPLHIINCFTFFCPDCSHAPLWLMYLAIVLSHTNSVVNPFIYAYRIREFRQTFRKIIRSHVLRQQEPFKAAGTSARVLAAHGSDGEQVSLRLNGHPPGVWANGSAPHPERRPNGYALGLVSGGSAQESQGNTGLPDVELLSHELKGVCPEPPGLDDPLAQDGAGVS

For assay [11], the target named is rat Constitutive Nitric Oxide Synthase (CNOS), Nos1 (gene 24598) (UniProt P29476). In words: NVS_ENZ_rCNOS: NovaScreen (NVS) Enzymatic Assay for rat Constitutive Nitric Oxide Synthase (CNOS) (AID 2283236). The essentials: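 Single 25 uM duplicate screen, then concentration series to 50 uM for chemicals meeting threshold. Rat brain membrane-derived CNOS activity detected radiometrically by filtration and scintillation counting, 1 h after compound addition; DMSO as baseline.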

The target in assay [12] is human Serotonin, 5-Hydroxytryptamine Receptor 2A (5HT2A), HTR2A (gene 3356) (UniProt P28223). In words: NVS_GPCR_h5HT2A: NovaScreen (NVS) G Protein-Coupled Receptor Assay for human Serotonin, 5-Hydroxytryptamine Receptor 2A (5HT2A) (AID 2283249). The essentials: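 Radioligand displacement on human cortex tissue extract, counted by filtration and scintillation 1.5 h post-dosing. Initial single-concentration screen at 25 uM in duplicate, concentration series in follow-up; DMSO as baseline.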
Chain of human Serotonin, 5-Hydroxytryptamine Receptor 2A (5HT2A), HTR2A (gene 3356) (P28223 whole entry, looked up): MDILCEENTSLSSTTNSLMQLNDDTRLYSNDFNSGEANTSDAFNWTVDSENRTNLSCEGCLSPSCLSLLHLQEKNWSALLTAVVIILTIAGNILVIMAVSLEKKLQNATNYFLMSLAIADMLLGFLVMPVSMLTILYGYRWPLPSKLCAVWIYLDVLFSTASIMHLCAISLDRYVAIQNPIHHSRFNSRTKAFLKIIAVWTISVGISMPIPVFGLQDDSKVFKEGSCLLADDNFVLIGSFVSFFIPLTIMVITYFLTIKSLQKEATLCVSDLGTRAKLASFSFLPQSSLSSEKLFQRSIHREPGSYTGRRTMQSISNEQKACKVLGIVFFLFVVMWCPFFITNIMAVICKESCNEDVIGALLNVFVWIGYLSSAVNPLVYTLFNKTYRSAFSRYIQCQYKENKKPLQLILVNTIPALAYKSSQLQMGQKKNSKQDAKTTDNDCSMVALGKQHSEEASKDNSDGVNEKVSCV

The test system of assay [13] is guinea pig Muscarinic, Peripheral (Mperiperal) Receptor, Non-selective Binding, gene 100379235. In words: NVS_GPCR_gMPeripheral_NonSelective: NovaScreen (NVS) G Protein-Coupled Receptor Assay for guinea pig Muscarinic, Peripheral (Mperiperal) Receptor, Non-selective Binding (AID 2283250). The essentials: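 Screened in duplicate at 25 uM, hits retested in concentration series to 50 uM max, using bladder membrane radioligand displacement from guinea pig. Filtration and scintillation counting 1 h post-dose, fitted relative to DMSO.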

The target of assay [14] is bovine Dopamine Receptor (DR), Non-selective Binding, DRD1 (gene 281125) (UniProt Q95136). In words: NVS_GPCR_bDR_NonSelective: NovaScreen (NVS) G Protein-Coupled Receptor Assay for bovine Dopamine Receptor (DR), Non-selective Binding (AID 2283241). The method in brief: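 Filter-based radioligand binding with bovine striatal membrane, incubated 1 h; DMSO as negative baseline. Initial duplicate single-point test at 25 uM preceded concentration series for actives.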

The target in assay [15] is human Serotonin, 5-Hydroxytryptamine Receptor 6 (5HT6), HTR6 (gene 3362) (UniProt P50406). In words: NVS_GPCR_h5HT6: NovaScreen (NVS) G Protein-Coupled Receptor Assay for human Serotonin, 5-Hydroxytryptamine Receptor 6 (5HT6) (AID 2283253). The method in brief:
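Filter scintillation counting of radioligand displacement from HEK293-expressed 5HT6, 1 hour post-dose, with loss of signal relative to DMSO. Single 25 uM duplicates first, with concentration series for confirmation.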

Assay [16] addresses human Serotonin, 5-Hydroxytryptamine Receptor 5A (5HT5A), HTR5A (gene 3361) (UniProt P47898). In words: NVS_GPCR_h5HT5A: NovaScreen (NVS) G Protein-Coupled Receptor Assay for human Serotonin, 5-Hydroxytryptamine Receptor 5A (5HT5A) (AID 2283251). The method in brief: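 Membranes from HEK293 cells, radioligand binding read by filtration and scintillation after 1 h. Single-concentration duplicate testing at 25 uM, then concentration-response for actives; positive-direction fitting relative to DMSO.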

For assay [17], the target named is human Serotonin, 5-Hydroxytryptamine Receptor 7 (5HT7), HTR7 (gene 3363) (UniProt P34969). In words: NVS_GPCR_h5HT7: NovaScreen (NVS) G Protein-Coupled Receptor Assay for human Serotonin, 5-Hydroxytryptamine Receptor 7 (5HT7) (AID 2283255).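 Further: hits reduce specific radioligand binding relative to DMSO.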 The method in brief: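 Filter-bound radioactivity counted after 1 h, with loss of specific radioligand binding fitted against DMSO. Membrane protein came from CHO cells expressing human 5HT7. Chemicals were tested first at 25 uM in duplicate, then in concentration series if active.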

Records with an inconclusive call do not appear. Active and inactive are the calls of the source. How the source made its calls: active means hit-call score of the fitted dose curve at least 0.9, where 1 is the maximum; inconclusive means response in the unintended direction; inactive means score below 0.9.

Chain of human Serotonin, 5-Hydroxytryptamine Receptor 5A (5HT5A), HTR5A (gene 3361) (P47898 whole entry, looked up): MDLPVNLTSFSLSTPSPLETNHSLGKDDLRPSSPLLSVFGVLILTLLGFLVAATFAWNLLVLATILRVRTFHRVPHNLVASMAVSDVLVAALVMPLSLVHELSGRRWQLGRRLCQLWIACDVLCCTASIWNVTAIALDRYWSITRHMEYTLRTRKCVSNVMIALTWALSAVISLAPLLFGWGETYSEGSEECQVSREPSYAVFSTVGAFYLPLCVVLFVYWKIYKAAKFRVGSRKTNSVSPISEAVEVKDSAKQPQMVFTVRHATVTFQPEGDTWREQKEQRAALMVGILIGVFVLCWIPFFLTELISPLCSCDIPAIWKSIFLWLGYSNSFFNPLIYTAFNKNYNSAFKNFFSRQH
Chain of Adenosine receptor A1 (Bos taurus) (P28190 whole entry, looked up): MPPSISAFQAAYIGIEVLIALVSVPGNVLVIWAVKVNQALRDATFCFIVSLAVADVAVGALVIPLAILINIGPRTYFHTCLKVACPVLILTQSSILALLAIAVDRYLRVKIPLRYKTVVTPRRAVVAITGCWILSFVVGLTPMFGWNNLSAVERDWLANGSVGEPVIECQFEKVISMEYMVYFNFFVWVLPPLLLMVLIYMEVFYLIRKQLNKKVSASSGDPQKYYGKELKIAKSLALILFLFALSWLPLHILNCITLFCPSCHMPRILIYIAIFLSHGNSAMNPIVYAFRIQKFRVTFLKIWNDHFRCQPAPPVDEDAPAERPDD
Chain of sheep Cyclooxygenase-1 (Cox1), PTGS1 (gene 443551) (P05979 whole entry, looked up): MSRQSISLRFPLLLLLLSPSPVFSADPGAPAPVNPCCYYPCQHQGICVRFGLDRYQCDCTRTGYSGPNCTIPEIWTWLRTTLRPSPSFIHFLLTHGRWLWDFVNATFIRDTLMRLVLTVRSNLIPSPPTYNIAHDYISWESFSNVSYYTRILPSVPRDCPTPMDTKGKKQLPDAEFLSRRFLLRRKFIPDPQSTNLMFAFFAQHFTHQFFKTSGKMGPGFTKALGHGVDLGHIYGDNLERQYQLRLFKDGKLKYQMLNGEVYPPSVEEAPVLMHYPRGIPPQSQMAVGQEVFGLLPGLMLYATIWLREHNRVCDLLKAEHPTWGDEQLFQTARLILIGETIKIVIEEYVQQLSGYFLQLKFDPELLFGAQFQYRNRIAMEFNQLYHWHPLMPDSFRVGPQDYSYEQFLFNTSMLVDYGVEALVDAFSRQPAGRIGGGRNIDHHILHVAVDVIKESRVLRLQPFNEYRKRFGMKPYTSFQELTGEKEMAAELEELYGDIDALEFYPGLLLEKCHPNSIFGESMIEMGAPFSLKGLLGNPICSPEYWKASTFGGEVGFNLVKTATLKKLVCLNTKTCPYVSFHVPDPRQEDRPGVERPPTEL
Chain of human Serotonin, 5-Hydroxytryptamine Receptor 6 (5HT6), HTR6 (gene 3362) (P50406 whole entry, looked up): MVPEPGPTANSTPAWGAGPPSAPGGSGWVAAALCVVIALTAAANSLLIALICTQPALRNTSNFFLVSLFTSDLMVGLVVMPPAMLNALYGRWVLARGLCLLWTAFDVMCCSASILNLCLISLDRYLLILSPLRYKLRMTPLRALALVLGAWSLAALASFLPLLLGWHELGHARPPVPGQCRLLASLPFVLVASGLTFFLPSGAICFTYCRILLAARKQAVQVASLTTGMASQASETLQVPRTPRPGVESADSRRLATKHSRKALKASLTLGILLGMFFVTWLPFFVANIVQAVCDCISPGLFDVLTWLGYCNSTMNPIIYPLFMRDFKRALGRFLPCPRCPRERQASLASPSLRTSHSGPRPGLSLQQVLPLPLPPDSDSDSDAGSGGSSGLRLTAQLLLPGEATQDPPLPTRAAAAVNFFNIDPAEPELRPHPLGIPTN

For `C[C@]12C[C@H](O)[C@H]3[C@@H](CCC4=CC(=O)CC[C@@]43C)[C@@H]1CC[C@@H]2C(=O)CO`, the outcome in assay [1], in assay [2] and in assay [3] was inactive.

On to `S=C([S-])NCCNC(=S)[S-].[Mn+2]`, for which the half-maximal activity concentration (AC50) in assay [4] was 13.8 µM (active).

Turning to `CC(C)(C)[C@@H](O)[C@@H](Cc1ccc(Cl)cc1)n1cncn1`, the AC50 in assay [5] was 46.6 µM (active). The result in assay [6] was inactive.

For the compound `C=CCOC(Cn1ccnc1)c1ccc(Cl)cc1Cl` (configuration not stated), the AC50 was 12.2 µM (active) in [6] and 16.4 µM (active) in assay [7].

On to `COC(=O)c1cccc(C)c1S(=O)(=O)NC(=O)Nc1nc(OCC(F)(F)F)nc(N(C)C)n1`, for which the AC50 was 5.12 µM (active) in assay [8], 10.4 µM (active) in assay [9] and 6.04 µM (active) in assay [10].

Turning to `N#CSCSc1nc2ccccc2s1`, the call in [4], in [2] and in assay [12] was inactive. In addition, the AC50 is 6.64 µM (active) in assay [11], 7.3 µM (active) in assay [13] and 4.68 µM (active) in assay [7].

On to `CCCN(CCC)c1c([N+](=O)[O-])cc(C(F)(F)F)c(N)c1[N+](=O)[O-]`, for which the outcome in assay [2], in assay [14] and in [8] was inactive.

For `O=C(c1ccc(O)cc1O)c1ccc(O)cc1O`, the half-maximal activity concentration (AC50) is 14.6 µM (active) in assay [4], 3.39 µM (active) in assay [8], 4.96 µM (active) in assay [15] and 11 µM (active) in [9]. The outcome in [10] was inactive.

`Oc1ccc(C(c2ccc(O)cc2)C(Cl)(Cl)Cl)cc1`: the figures for the AC50 in assay [16], in assay [15] and in assay [17] were 6.9 µM (active), 0.18 µM (active) and 6.91 µM (active), respectively. Moreover, the result in assay [9] was inactive.

Regarding `C[C@]12CC[C@@H]3c4ccc(O)cc4C[C@@H](CCCCCCCCCS(=O)CCCC(F)(F)C(F)(F)F)[C@H]3[C@@H]1CC[C@@H]2O` (some centres not stated), the compound was called inactive in assay [12] and in assay [16].

For `CCOC(=O)C(C)Oc1ccc(Oc2cnc3cc(Cl)ccc3n2)cc1` (configuration not stated), the call in assay [16] was inactive.

As for `CCOC(=O)NCCOc1ccc(Oc2ccccc2)cc1`, the result in assay [3] was inactive.

On to `c1ccc2[nH]c(-c3cscn3)nc2c1`, for which the AC50 in assay [10] is 4.91 µM (active).

`COC(=O)c1ccc(CNS(C)(=O)=O)cc1S(=O)(=O)NC(=O)Nc1nc(OC)cc(OC)n1`: in assay [11], the concentration at half-maximal activity (AC50) is 7.99 µM (active).

On to `CC(C)CCCCCCc1ccc(O)cc1`, for which the result in assay [10] was inactive.

Consider `CC1(C)C(C=C(Cl)Cl)C1C(=O)OCc1cccc(Oc2ccccc2)c1` (configuration not stated), for which the call in assay [17] was inactive.
